According to PubChem BioAssay (Tox21):
Inconclusive results are not listed. A call without a number means that no potency is given here. Calls of active or inactive are those of the source. Calls follow the shape of the full dose curve.

Target: Acetylcholinesterase (Homo sapiens) (UniProt P22303)
Experiment: Acetylcholinesterase (AChE) small molecule antagonists: colormetric cell-based qHTS assay (AID 1347395); also: nearly all actives have a fitted effect of over 30% in size; also: potency is read from the fitted curve at half-maximal effect
Conditions: SH-SY5Y cells AChE activity, colorimetric (Ellman); series mostly up to 115 µM
How it was run: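 Colorimetric readout: DTNB quantifies thiocholine from acetylthiocholine hydrolysed by endogenous AChE of SH-SY5Y cells (2,000/well, plated overnight). Compound pretreatment 30 min, substrate incubation 90 min, both 37 C.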

Chain of Acetylcholinesterase (Homo sapiens) (P22303 whole entry, looked up): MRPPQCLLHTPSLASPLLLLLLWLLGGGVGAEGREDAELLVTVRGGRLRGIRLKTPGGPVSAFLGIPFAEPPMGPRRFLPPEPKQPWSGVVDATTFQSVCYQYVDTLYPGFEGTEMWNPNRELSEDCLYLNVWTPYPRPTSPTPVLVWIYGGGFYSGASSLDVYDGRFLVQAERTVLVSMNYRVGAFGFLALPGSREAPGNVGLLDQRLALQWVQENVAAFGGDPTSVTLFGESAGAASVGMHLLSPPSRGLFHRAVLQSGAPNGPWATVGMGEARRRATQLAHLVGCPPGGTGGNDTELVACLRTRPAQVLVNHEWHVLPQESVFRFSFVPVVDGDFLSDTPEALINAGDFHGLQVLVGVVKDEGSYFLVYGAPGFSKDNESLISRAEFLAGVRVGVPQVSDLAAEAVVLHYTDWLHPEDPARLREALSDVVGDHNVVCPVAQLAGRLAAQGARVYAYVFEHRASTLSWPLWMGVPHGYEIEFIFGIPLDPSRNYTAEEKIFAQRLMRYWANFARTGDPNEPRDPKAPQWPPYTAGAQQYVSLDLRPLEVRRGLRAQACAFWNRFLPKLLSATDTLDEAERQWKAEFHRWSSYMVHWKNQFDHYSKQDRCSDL

SMILES	Potency
C=C(C)C(=O)OCCCCCCCCCCCC	inactive
CN(C)CCC=C1c2ccccc2CCc2ccccc21	inactive
C=C(C)C(=O)OC(C)C	inactive
O=C(NCCCN1CCOCC1)c1ccc(Cl)cc1	inactive
C(=C/c1ccccc1)/c1ccccc1	inactive
O=P(c1ccccc1)(c1ccccc1)c1ccccc1	inactive
OC/C=C/c1ccccc1	inactive
C=CC(C)(O)CC/C=C(\C)CC (stereo not drawn)	inactive
Cc1cc2c(OCC(CNC(C)(C)C)OC(=O)c3ccccc3)cccc2[nH]1 (stereo not drawn)	inactive
Nc1nc2ncc(CNc3ccc(C(=O)N[C@@H](CCC(=O)O)C(=O)O)cc3)nc2c(=O)[nH]1	inactive
CCCCOCCOCCOCCOCCO	inactive
CC/C=C\CCOC(C)OCC (stereo not drawn)	inactive
CNS(=O)(=O)c1cc(C(=O)N2CCC(CCN3C4CCC3CC(n3c(C)nc5ccccc53)C4)(c3cccc(F)c3)CC2)c(Cl)cc1F (stereo not drawn)	8.94 µM (active)
O=Cc1c2ccccc2c(Cl)c2ccccc12	inactive
CCCC(O)C(CC)CO (stereo not drawn)	inactive
[Na+]	inactive
CC(=O)O[C@]1(C(C)=O)CC[C@H]2[C@@H]3C=C(Cl)C4=CC(=O)CC[C@]4(C)[C@H]3CC[C@@]21C	inactive
Clc1ccccc1C(c1ccccc1)(c1ccccc1)n1ccnc1	inactive
O=C1c2ccccc2C(=O)c2c1ccc(O)c2O	inactive
CC(C)Cc1nccs1	inactive

SMILES	Potency
CCCCCCCCC1CO1 (stereo not drawn)	inactive
CCOC(=O)[C@H](CCc1ccccc1)N[C@@H](C)C(=O)N1CCC[C@H]1C(=O)O	inactive
C=C[C@@H](C)CCC=C(C)C	inactive
CCCNC(=O)NS(=O)(=O)c1ccc(Cl)cc1	inactive
CCCC(C)C	inactive
O=S(=O)(O)CCS	inactive
CCCCCCCCCC(=O)O	inactive
Nc1ccccc1N	inactive
C=CCOC(=O)CCCCCC	inactive
CC(=O)Nc1ccc(C(=O)O)cc1	inactive
CC1=NN(c2cc(Cl)c(S(=O)(=O)O)cc2Cl)C(=O)C1N=Nc1ccc(S(=O)(=O)O)cc1 (stereo not drawn)	inactive
C=CC(C)(CCC=C(C)C)OC(C)=O (stereo not drawn)	inactive
FC(F)(F)/C(=N\OCC1OCCO1)c1ccc(Cl)cc1	inactive
O=[Se](O)O	inactive
O=C(Oc1ccccc1)c1ccc(O)cc1	inactive
Cc1cccc(C)c1NC(=O)CN1CCN(CCCC(c2ccc(F)cc2)c2ccc(F)cc2)CC1	inactive
CS(=O)(=O)c1ccc(Cl)cc1	inactive
CC[C@H](NC(C)C)[C@H](O)c1ccc(O)c2[nH]c(=O)ccc12	inactive
CCc1ccc(O)cc1	inactive

Target: Acetylcholinesterase (Homo sapiens) (UniProt P22303)
Experiment: Acetylcholinesterase (AChE) small molecule antagonists: enzyme-based qHTS assay (AID 1347397); also: nearly all actives have a fitted effect of over 55% in size
Conditions: Potency: AChE enzyme activity inhibition; outcome: AChE enzyme activity inhibition; series mostly up to 115 µM
How it was run: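 Enzyme inhibition was scored from DTNB-detected thiocholine formed by recombinant human AChE acting on acetylthiocholine. The 30 min compound preincubation and 10 min substrate reaction were both run at room temperature, with DMSO as vehicle control.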

SMILES	Potency
C=C(C)C(=O)OCCCCCCCCCCCC	inactive
CN(C)CCC=C1c2ccccc2CCc2ccccc21	inactive
C=C(C)C(=O)OC(C)C	inactive
O=C(NCCCN1CCOCC1)c1ccc(Cl)cc1	inactive
C(=C/c1ccccc1)/c1ccccc1	inactive
O=P(c1ccccc1)(c1ccccc1)c1ccccc1	inactive
OC/C=C/c1ccccc1	inactive
C=CC(C)(O)CC/C=C(\C)CC (stereo not drawn)	inactive
Cc1cc2c(OCC(CNC(C)(C)C)OC(=O)c3ccccc3)cccc2[nH]1 (stereo not drawn)	inactive
Nc1nc2ncc(CNc3ccc(C(=O)N[C@@H](CCC(=O)O)C(=O)O)cc3)nc2c(=O)[nH]1	inactive
CCCCOCCOCCOCCOCCO	inactive
CC/C=C\CCOC(C)OCC (stereo not drawn)	inactive
CNS(=O)(=O)c1cc(C(=O)N2CCC(CCN3C4CCC3CC(n3c(C)nc5ccccc53)C4)(c3cccc(F)c3)CC2)c(Cl)cc1F (stereo not drawn)	inactive
O=Cc1c2ccccc2c(Cl)c2ccccc12	inactive
CCCC(O)C(CC)CO (stereo not drawn)	inactive
[Na+]	inactive
CC(=O)O[C@]1(C(C)=O)CC[C@H]2[C@@H]3C=C(Cl)C4=CC(=O)CC[C@]4(C)[C@H]3CC[C@@]21C	inactive
Clc1ccccc1C(c1ccccc1)(c1ccccc1)n1ccnc1	inactive
O=C1c2ccccc2C(=O)c2c1ccc(O)c2O	inactive
CC(C)Cc1nccs1	inactive

SMILES	Potency
CCCCCCCCC1CO1 (stereo not drawn)	inactive
CCOC(=O)[C@H](CCc1ccccc1)N[C@@H](C)C(=O)N1CCC[C@H]1C(=O)O	inactive
C=C[C@@H](C)CCC=C(C)C	inactive
CCCNC(=O)NS(=O)(=O)c1ccc(Cl)cc1	inactive
CCCC(C)C	inactive
O=S(=O)(O)CCS	inactive
CCCCCCCCCC(=O)O	inactive
Nc1ccccc1N	inactive
C=CCOC(=O)CCCCCC	inactive
CC(=O)Nc1ccc(C(=O)O)cc1	inactive
CC1=NN(c2cc(Cl)c(S(=O)(=O)O)cc2Cl)C(=O)C1N=Nc1ccc(S(=O)(=O)O)cc1 (stereo not drawn)	inactive
C=CC(C)(CCC=C(C)C)OC(C)=O (stereo not drawn)	inactive
FC(F)(F)/C(=N\OCC1OCCO1)c1ccc(Cl)cc1	inactive
O=[Se](O)O	inactive
O=C(Oc1ccccc1)c1ccc(O)cc1	inactive
Cc1cccc(C)c1NC(=O)CN1CCN(CCCC(c2ccc(F)cc2)c2ccc(F)cc2)CC1	inactive
CS(=O)(=O)c1ccc(Cl)cc1	inactive
CC[C@H](NC(C)C)[C@H](O)c1ccc(O)c2[nH]c(=O)ccc12	inactive
CCc1ccc(O)cc1	inactive
